In ChEMBL document CHEMBL1157539, “Thousands of chemical starting points for antimalarial lead identification” (Nature, 2010):

Tested on: HepG2
Test: GSK_TCMDC: Percent inhibition of human HepG2 cell line. Test compounds present at 10uM.
Format: functional

Compound | Inhibition
O=C(/C=C/c1ccc2ccccc2c1)NCCCCCN1CCC(c2c[nH]c3ccccc23)CC1 | 18%
Fc1ccc(Nc2ccnc3cc(-c4ccc(CN5CCOCC5)o4)ccc23)c(Cl)c1 | 42%
CC(C)CCN(Cc1cncn1Cc1cccc(C(F)(F)F)c1)C(=O)c1cncc(-c2ccccc2)c1 | 15%
COc1cc2c(cc1OCCN1CCC(N3CCCC3)CC1)N(C(=O)/C=C/c1ccccc1Cl)CC2.Cl | 38%
COCCCNc1sc(S(=O)(=O)c2ccccc2)nc1S(=O)(=O)c1ccc(Cl)cc1 | 0%
Cc1[nH]c(C)c(-c2ccc(CCc3ccc(F)cc3F)cc2)c(=O)c1Cl | 5%
O=C(Nc1ccc(N2CCCN(Cc3cccc(F)c3)CC2)cc1)c1ccccc1.O=C(O)C(F)(F)F | 25%
CC1CC(NCCCNc2cc(=O)c3ccccc3[nH]2)c2cc(Cl)c(Cl)c(Cl)c21 (stereo not given) | 0%
N#Cc1nc2ccc(OCCN(Cc3ccccc3C(F)(F)F)c3ccc(C#N)c(C(F)(F)F)c3)cc2s1 | 23%
C(=N\Nc1nccc2sc(-c3cccnc3)cc12)/c1ccncc1 | 65%
FC(F)(F)c1cccc(CNCC2CCN(Cc3ccc4c(c3)OCO4)CC2)c1.O=C(O)C(F)(F)F | 21%
CS(=O)(=O)N(c1ccccc1)c1cc(C(=O)N[C@@H](Cc2ccccc2)[C@H](O)CNC2CC2)cc(N2CCCC2=O)c1 | 1%
CC1CN(c2nc(NCCc3ccc(O)cc3)nc(NCc3ccccc3-c3ccc(C(F)(F)F)cc3)n2)CC(C)N1 (stereo not given) | 24%
O=C(/C=C/c1ccc(Cl)c(Cl)c1)NCCCCCN1CCC(NC(=O)Nc2ccc(F)c(Cl)c2)CC1 | 98%
Nc1cc(-c2ccc3c(N)nccc3c2)ccc1Cl | 1%
COc1ccc(-c2cc(NCc3ccc(-n4ccnc4)cc3)nc(Nc3ccccc3)n2)cc1 | 8%
Cc1cc(C)c(C)c(S(=O)(=O)N2CCCCC(c3ccc(F)c(F)c3)=N2)c1C | 5%
N=C(N)c1ccc(NCc2cccc(C(=O)O)c2)cc1.O=C(O)C(F)(F)F | 7%
Cc1ccc(C(C(=O)Nc2ccc(N3CCNCC3)c(Cl)c2)c2ccccc2)cc1 (stereo not given) | 23%
Cc1cccc2nc(-c3ccc(-c4cccc(NC(=O)Nc5ccccc5)c4)cc3)[nH]c12 | 18%

Compound | Inhibition
Cc1cc(-c2cc(-c3ccc(OCCN(C)C)cc3)[nH]c2-c2ccc3c(c2)CCC3=NO)ccn1 | 0%
COc1ccc(Cl)cc1NC(=O)C(C)Nc1ccc(-c2ccccc2)cc1 (stereo not given) | 0%
CCOC(=O)C(C(=O)OCC)c1nc(C)ns1 | 10%
O=C(O)C(F)(F)F.c1ccc2c(c1)CN(Cc1ccsc1)CC1(CCN(Cc3c[nH]c4cnccc34)CC1)O2 | 38%
Cc1cc(N/N=C/c2cccc([N+](=O)[O-])c2)c2ccccc2n1 | 0%
CN(Cc1ccccc1)C(=O)CCNS(=O)(=O)c1cc(Br)cnc1N | 0%
O=C(O)C(F)(F)F.O=S(=O)(NC1CCN(c2ccnc3cc(Cl)ccc23)C1)c1cccc(F)c1 (stereo not given) | 19%
CC(C)(C)c1ccc(CN2CCC(NC(=O)c3ccc(-c4ccccc4Cl)s3)CC2)cc1.O=C(O)C(F)(F)F | 36%
Cl.N#Cc1ccc2c(c1)CCN(CCC1CCC(NC(=O)/C=C/c3ccc(F)c4ccccc34)CC1)CC2 (stereo not given) | 29%
O=C(O)C(F)(F)F.O=S(=O)(NC1CCN(c2ccnc3ccccc23)C1)c1ccc(OC(F)(F)F)cc1 (stereo not given) | 34%
COc1ccc2nccc([C@@H](O)CN3CCC(NCc4ccc5c(n4)NCCC5)CC3)c2c1 | 21%
COc1cc(NC(=O)NC(CCN2CCC3(CCc4ccccc43)CC2)c2ccc(Cl)c(Cl)c2)cc(OC)c1OC (stereo not given) | 66%
COc1ccc(CN2CCCC(N3CC4(OC3=O)c3ccccc3-c3ccccc34)C2)c(O)c1 (stereo not given) | 14%
Fc1cc(Cl)ccc1Nc1ccnc2cc(-c3scnc3CNCCN3CCOCC3)ccc12 | 0%
COc1ccc2c(c1)S(=O)(=O)N=C(N1CCCC1c1ccc(Cl)c(Cl)c1)N2C.O=C(O)C(F)(F)F (stereo not given) | 0%
CS(=O)(=O)c1ccc(-c2nc(NCC3CCCCC3)cc(C(F)(F)F)n2)cc1 | 0%
O=C(Nc1ccc(-c2ccc(-c3nc4ccccc4[nH]3)s2)cc1)c1ccncc1 | 21%
COc1ccc2[nH]ccc(=NN=Cc3ccccc3Cl)c2c1 | 29%
COc1ccc2ncc(F)c(CCN3C4CCC3CC(NCc3cc5c(cn3)OCS5)C4)c2n1.Cl (stereo not given) | 15%
CC(CN(C)C)C(=O)Nc1ccc(-c2ccc(-c3nc4cc(F)ccc4[nH]3)cc2)cc1 (stereo not given) | 14%
